Source: PubChem BioAssay (EPA / NIEHS)
Where “and” joins values, the source holds several entries; their conditions need not be identical. Equal values may be shown once. Where a structure was tested more than once in an assay, its records may differ in their call. Calls of active or inactive are those of the source. How the source made its calls: active means hit-call score of the fitted dose curve at least 0.9, where 1 is the maximum; inactive means score below 0.9.

Assay: ATG_ISRE_CIS: Attagene CIS-FACTORIAL HepG2 Assay for human Interferon Regulatory Factor 1 (IRF1) binding to an Interferon-Stimulated Response Element (ISRE) (AID 2282948)
Details: HepG2 ISRE cis-reporter (Attagene), mRNA transcription readout; actives raise or lower the signal
Experimental: ATG_CIS is a cell-based, multiplexed-readout assay that uses HepG2, a human liver cell line, with measurements taken at 24 hours after chemical dosing in a 24-well plate.ATG_ISRE_CIS is one of 52 assay component(s) measured or calculated from the ATG_CIS assay. It is designed to make measurements of mRNA induction, a form of inducible reporter, as detected with fluorescence intensity signals by Reverse transcription polymerase chain reaction (RT-PCR) and Capillary electrophoresis technology.Data from the assay component ATG_ISRE_CIS was analyzed into 1 assay endpoint. This assay endpoint, ATG_ISRE_CIS, was analyzed with bidirectional fitting relative to DMSO as the negative control and baseline of activity. Using a type of inducible reporter, measures of mRNA for gain or loss-of-signal activity can be used to understand the reporter gene at the transcription factor-level as they relate to the gene IRF1. Furthermore, this assay endpoint can be referred to as a primary readout, because this assay has produced multiple assay endpoints where this one serves a reporter gene function. To generalize the intended target to other relatable targets, this assay endpoint is annotated to the dna binding intended target family, where the subfamily is interferon regulatory factors.
Human liver HepG2 cells are transiently transfected with multiple reporter transcription units (MRTUs) in 6-well plates using FuGene 6 reagent (Roche; 3 ml FuGene/1 mg DNA). The MRTU constructs are regulated by a cis-regulating element (promoter). […] A major difference between the CIS and TRANS system is that in CIS activities of endogenous TFs are measured, whereas the TRANS assay evaluates changes in activities of exogenous, chimeric NR-Gal4 proteins. […] At the end of 24 hour incubation, total RNA was isolated using TriZol reagent (Invitrogen). The isolated RNA is then reverse-transcribed using oligo(dT) primer and Mo-MLV reverse transcriptase (Invitrogen) with DNAse I (Ambion) treatment for 30 min. The one-tenth of the produced cDNA was amplified by PCR using Taq DNA polymerase (Invitrogen) and two reporter sequence-specific primers. The PCR products were fluorescently labeled by primer extension with 6-arboxyfluorescein (6-FAM) 5'-labeled reporter sequence-specific primer (2 min at 95 C, 20 s at 68 C and 10 min at 72 C) and these products were digested with 5U of HpaI (New England Biolabs) for 2h at 37 C. The fragments were purified using Qiaquick PCR columns (Qiagen), analyzed on an ABI 3130xL genetic analyzer (Applied Biosystems) with peak positions identified by using a set of X-rhodamine (ROX)-labeled MapMarker1000 molecular weight standards (BioVentures). The raw capillary electrophoresis data was processed using Attagraph software (Attagene).

Row | Structure (SMILES) | outcome | AC50
1 | c1ccc2c(c1)-c1cccc3c1c-2cc1ccccc13 | inactive | 
2 | CNC(C)=O | inactive | 
3 | CC(C)CCCCCCOC(=O)C1CCCCC1C(=O)OCCCCCCC(C)C (stereo not given) | inactive | 
4 | OCC(CO)(CO)CO | inactive | 
5 | CCc1ccc(O)c(C(C)(C)C)c1 | inactive | 
6 | CCN(CC)C(=S)SSC(=S)N(CC)CC |  | 81.3 µM (active)
7 | C=CCc1cc(S(=O)(=O)c2ccc(O)c(CC=C)c2)ccc1O | inactive | 
8 | CCOc1ccc2[nH]cc(C(=O)NCc3ccccc3)c(=O)c2n1 | inactive | 
9 | O=S(=O)(O)CCC(F)(F)C(F)(F)C(F)(F)C(F)(F)C(F)(F)C(F)(F)F | inactive | 
10 | O=S1(=O)CCCO1 | inactive | 
11 | CC(=O)c1ccccc1 | inactive | 
12 | c1ccc2ncccc2c1 | inactive | 
13 | FC(F)C(F)(F)COCC1CO1 (stereo not given) | inactive | 
14 | O=C(O)c1cccc(C(=O)O)c1 | inactive | 
15 | CC(C)C(=O)Nc1ccc([N+](=O)[O-])c(C(F)(F)F)c1 | inactive | 
16 | Cc1nc(-c2ccccn2)ncc1C(=O)Nn1cc(C)c2cc(F)ccc21 | inactive | 
17 | CC(C)CC(C)O (stereo not given) | inactive | 
18 | CC1(C)C(=O)N(Cl)C(=O)N1Cl | inactive | 
19 | CC[C@H](C)C(=O)O[C@H]1C[C@H](O)C=C2C=C[C@H](C)[C@H](CC[C@@H](O)C[C@@H](O)CC(=O)O)[C@H]21 | inactive | 
20 | NC(=O)N1c2ccccc2C=Cc2ccccc21 | inactive | 

Row | Structure (SMILES) | outcome | AC50
21 | c1ccc2cc3ccccc3cc2c1 | inactive | 
22 | O=C(O)c1cccc(C[C@@H]2COc3ccc(OCc4nc5cc(F)ccc5s4)cc3[C@@H]2O)c1 |  | 163 µM (active)
23 | FC(F)=C(F)C(F)(F)C(F)(F)C(F)(F)C(F)(F)C(F)(F)C(F)(F)F | inactive | 
24 | NC(=O)NN=Cc1ccc([N+](=O)[O-])o1 | inactive | 
25 | O=C(O)c1ccc2c(c1)nc(C(=O)NC1CCN(C3CC3)CC1)n2Cc1cc(-c2ccc(Cl)s2)on1 | inactive | 
26 | O=c1[nH]cnc2c1ncn2[C@H]1CC[C@@H](CO)O1 | inactive | 
27 | Cc1nccn1-c1ccc(Sc2cccc(C3(C(N)=O)CCOCC3)c2)cc1 |  | 7.26 µM (active)
28 | CCc1cccc(CC)c1N | inactive | 
29 | COc1cc2c(c(OC)c1OC)-c1ccc(OC)c(=O)cc1[C@@H](NC(C)=O)CC2 | inactive | 
30 | OCc1c[nH]c2ccccc12 | inactive | 27.1 µM (active) and 140 µM (active) and 32.2 µM (active)
31 | C[C@@H](Oc1ccc(CNC(=O)c2cccnc2Oc2ccc3c(c2)OCO3)c(F)c1)C(=O)O | inactive | 
32 | CCCC(CCC)C(=O)O | inactive | 
33 | CCCCCCCCCC | inactive | 
34 | NCC(F)(F)C(F)(F)C(F)(F)C(F)(F)F | inactive | 
35 | O=C(NO)C1(NS(=O)(=O)c2ccc(Oc3ccc(F)cc3)cc2)CCOCC1 | inactive | 
36 | COc1cc(C(C)C)c2c(c1)S(=O)(=O)N(COc1cc(=O)n3cccc(OCCN4CCCCC4)c3n1)C2=O |  | 5.08 µM (active)
37 | CCn1nc(C)c2c1C(=O)NCC(c1ccc(O)cc1)=N2 | inactive | 
38 | O=S(=O)(O)c1ccc(N=Nc2c(O)ccc3cc(S(=O)(=O)O)ccc23)cc1 | inactive | 
39 | COCc1nnc(-c2ccc[n+]([O-])c2)n1-c1c(Cl)c(Cl)cc2[nH]c(=O)c(=O)[nH]c12 | inactive | 
